The supplement of paper PMC10849652
Of roughly 7,900 targets only a part is listed; those with a hit were picked by preference. About 0.6% of all pairs of compound and target were hits. Values without a mark were called inactive.

Legend:
Test in all cases: log2 fold change, soluble protein after heating vs DMSO (PISA); higher = thermal stabilisation; K562 cells, 10 uM, 30 min; active = over 0.2 and 3.5 SD of the protein, either way, in both replicates (recomputed)
[1] = compound: CC[C@@H]1C(=O)N(C)c2cnc(Nc3ccc(C(=O)NC4CCN(C)CC4)cc3OC)nc2N1C1CCCC1
Outline: (§1)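 Quantification of soluble protein used TMTpro 16plex LC-MS/MS, with channel sums equalised. Samples were the supernatant after 21,000xg for 90 min of pooled aliquots from K562 cells (2×10^6 cells/mL) treated with 10 μM compound for 30 min, heated for 3 min over 48°C-58°C, and extracted in PBS with 0.5% NP-40 at 4°C. Values, from duplicates, describe thermal stability against control samples on a log2 fold-change scale.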

volasertib = compound: CC[C@@H]1C(=O)N(C)c2cnc(Nc3ccc(C(=O)N[C@H]4CC[C@H](N5CCN(CC6CC6)CC5)CC4)cc3OC)nc2N1C(C)C [volasertib]
Outline: as §1

[2] = compound: CC[C@H](C)N1C=C(C2=C(C=C(C=C21)C3=CN=C(C=C3)N4CCNCC4)C(=O)NCC5=C(C=C(NC5=O)C)C)C
Outline: as §1

epoxomicin = compound: CC[C@H](C)[C@@H](C(=O)N[C@@H]([C@@H](C)O)C(=O)N[C@@H](CC(C)C)C(=O)[C@]1(CO1)C)NC(=O)[C@H]([C@@H](C)CC)N(C)C(=O)C [epoxomicin]
Outline: as §1

[3] = compound: CCn1c(C(=O)N(C2CC2)C2CC2)cc2c3c(ncn3C)c(Nc3cc(C)n(C)n3)nc21
Outline: as §1

[4] = compound: CCn1cc(-c2ccnc3[nH]c(-c4cccc(CN(C)C)c4)cc23)c(-c2ccc(NC(=O)N(C)C)cc2)n1
Outline: as §1

rosiglitazone = compound: CN(CCOC1=CC=C(C=C1)C[C@H]2C(=O)NC(=O)S2)C3=CC=CC=N3 (racemic) [rosiglitazone]
Outline: as §1

[5] = compound: CN1C2=C(C3=C1C(=O)N(N=C3)CC4=CC(=CC=C4)N)SC(=C2)S(=O)C
Outline: as §1

[6] = compound: CN1CCC(CNc2ccc3ncc(-c4cccc(OC(F)(F)F)c4)n3n2)CC1
Outline: as §1

saracatinib = compound: CN1CCN(CCOc2cc(OC3CCOCC3)c3c(Nc4c(Cl)ccc5c4OCO5)ncnc3c2)CC1 [saracatinib]
Outline: as §1

sotrastaurin = compound: CN1CCN(c2nc(C3=C(c4c[nH]c5ccccc45)C(=O)NC3=O)c3ccccc3n2)CC1 [sotrastaurin]
Outline: as §1

alvocidib = compound: CN1CC[C@H](c2c(O)cc(O)c3c(=O)cc(-c4ccccc4Cl)oc23)[C@H](O)C1 [alvocidib]
Outline: as §1

Tubastatin A = compound: CN1CCc2c(c3ccccc3n2Cc2ccc(C(=O)NO)cc2)C1 [Tubastatin A]
Outline: as §1

[7] = compound: CNC(=O)C1=CC=CC=C1NC2=NC(=NC=C2Cl)NC3=C(C=C(C=C3)N4CCOCC4)OC
Outline: as §1

rucaparib = compound: CNCc1ccc(-c2[nH]c3cc(F)cc4c3c2CCNC4=O)cc1 [rucaparib]
Outline: as §1

[8] = compound: CNc1nc(-c2ccc3c(N)n[nH]c3c2)cc(N2C[C@@H](C(=O)NC3CCCCC3)CC[C@H]2C)n1
Outline: as §1

encorafenib = compound: COC(=O)N[C@@H](C)CNc1nccc(-c2cn(C(C)C)nc2-c2cc(Cl)cc(NS(C)(=O)=O)c2F)n1 [encorafenib]
Outline: as §1

[9] = compound: CN(C)CC(=O)Nc1ccc2[nH]c(=O)c3ccccc3c2c1
Outline: as §1

defactinib = compound: CNC(=O)c1ccc(Nc2ncc(C(F)(F)F)c(NCc3nccnc3N(C)S(C)(=O)=O)n2)cc1 [defactinib]
Outline: as §1

[10] = compound: COC(=O)[C@H](CCSC)NC(=O)C1=C(C=C(C=C1)NC[C@H](CS)N)C2=CC=CC=C2
Outline: as §1

UniProt O14936, sequence (O14936 whole entry, looked up): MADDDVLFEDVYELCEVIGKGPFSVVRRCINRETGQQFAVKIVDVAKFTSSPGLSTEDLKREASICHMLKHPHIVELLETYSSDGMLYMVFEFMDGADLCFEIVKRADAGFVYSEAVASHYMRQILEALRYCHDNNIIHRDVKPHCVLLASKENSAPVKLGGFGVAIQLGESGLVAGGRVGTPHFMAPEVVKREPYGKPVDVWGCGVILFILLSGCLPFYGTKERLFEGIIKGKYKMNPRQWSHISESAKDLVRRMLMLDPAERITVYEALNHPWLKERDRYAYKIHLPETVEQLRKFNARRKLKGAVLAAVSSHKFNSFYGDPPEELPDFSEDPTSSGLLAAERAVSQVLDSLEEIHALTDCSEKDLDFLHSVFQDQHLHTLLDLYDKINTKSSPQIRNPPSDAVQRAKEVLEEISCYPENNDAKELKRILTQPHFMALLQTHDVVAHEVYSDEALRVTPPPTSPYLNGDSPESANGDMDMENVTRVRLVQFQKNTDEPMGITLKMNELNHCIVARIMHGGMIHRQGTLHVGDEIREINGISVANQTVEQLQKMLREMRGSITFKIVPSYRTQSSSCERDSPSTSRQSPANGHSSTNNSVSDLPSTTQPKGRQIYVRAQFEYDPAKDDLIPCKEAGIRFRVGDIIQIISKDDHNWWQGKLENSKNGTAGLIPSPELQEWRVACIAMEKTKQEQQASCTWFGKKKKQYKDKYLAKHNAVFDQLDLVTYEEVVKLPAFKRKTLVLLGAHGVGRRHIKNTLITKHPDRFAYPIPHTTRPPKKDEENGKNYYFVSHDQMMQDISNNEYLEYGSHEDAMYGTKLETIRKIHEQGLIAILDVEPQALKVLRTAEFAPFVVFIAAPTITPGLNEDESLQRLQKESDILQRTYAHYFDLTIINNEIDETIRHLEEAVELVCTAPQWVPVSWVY
UniProt Q14194, sequence (Q14194 whole entry, looked up): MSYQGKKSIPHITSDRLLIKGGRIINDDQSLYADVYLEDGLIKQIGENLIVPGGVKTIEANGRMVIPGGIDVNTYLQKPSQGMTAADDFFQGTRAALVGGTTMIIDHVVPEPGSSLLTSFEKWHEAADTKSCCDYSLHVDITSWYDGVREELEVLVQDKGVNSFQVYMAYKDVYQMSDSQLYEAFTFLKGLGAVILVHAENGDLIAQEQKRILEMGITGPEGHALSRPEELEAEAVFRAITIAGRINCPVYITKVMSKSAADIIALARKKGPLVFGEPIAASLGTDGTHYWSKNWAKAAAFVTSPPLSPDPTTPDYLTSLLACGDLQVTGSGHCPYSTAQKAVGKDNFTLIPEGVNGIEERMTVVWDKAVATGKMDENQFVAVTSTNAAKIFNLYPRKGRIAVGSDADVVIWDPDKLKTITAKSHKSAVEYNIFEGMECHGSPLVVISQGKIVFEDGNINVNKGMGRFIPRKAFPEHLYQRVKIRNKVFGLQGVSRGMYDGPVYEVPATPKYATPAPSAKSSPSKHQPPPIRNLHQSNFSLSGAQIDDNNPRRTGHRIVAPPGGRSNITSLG
UniProt P51911, sequence (P51911 whole entry, looked up): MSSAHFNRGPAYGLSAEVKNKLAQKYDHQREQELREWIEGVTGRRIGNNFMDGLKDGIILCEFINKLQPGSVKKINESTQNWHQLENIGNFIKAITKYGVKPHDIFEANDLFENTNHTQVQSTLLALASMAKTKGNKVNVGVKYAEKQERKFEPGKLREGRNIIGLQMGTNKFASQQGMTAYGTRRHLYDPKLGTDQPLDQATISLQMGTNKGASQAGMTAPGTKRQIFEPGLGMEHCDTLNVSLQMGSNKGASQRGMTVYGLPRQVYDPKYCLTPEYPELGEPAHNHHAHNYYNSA
UniProt P30281, sequence (P30281 whole entry, looked up): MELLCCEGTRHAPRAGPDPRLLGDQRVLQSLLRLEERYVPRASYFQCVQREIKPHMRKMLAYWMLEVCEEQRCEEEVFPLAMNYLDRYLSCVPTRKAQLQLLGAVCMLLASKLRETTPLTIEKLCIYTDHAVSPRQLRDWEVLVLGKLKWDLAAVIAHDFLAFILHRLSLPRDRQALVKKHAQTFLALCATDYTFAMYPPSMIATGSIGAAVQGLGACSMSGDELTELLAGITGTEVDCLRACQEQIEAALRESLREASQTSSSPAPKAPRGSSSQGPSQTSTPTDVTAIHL
UniProt Q14746, sequence (Q14746 whole entry, looked up): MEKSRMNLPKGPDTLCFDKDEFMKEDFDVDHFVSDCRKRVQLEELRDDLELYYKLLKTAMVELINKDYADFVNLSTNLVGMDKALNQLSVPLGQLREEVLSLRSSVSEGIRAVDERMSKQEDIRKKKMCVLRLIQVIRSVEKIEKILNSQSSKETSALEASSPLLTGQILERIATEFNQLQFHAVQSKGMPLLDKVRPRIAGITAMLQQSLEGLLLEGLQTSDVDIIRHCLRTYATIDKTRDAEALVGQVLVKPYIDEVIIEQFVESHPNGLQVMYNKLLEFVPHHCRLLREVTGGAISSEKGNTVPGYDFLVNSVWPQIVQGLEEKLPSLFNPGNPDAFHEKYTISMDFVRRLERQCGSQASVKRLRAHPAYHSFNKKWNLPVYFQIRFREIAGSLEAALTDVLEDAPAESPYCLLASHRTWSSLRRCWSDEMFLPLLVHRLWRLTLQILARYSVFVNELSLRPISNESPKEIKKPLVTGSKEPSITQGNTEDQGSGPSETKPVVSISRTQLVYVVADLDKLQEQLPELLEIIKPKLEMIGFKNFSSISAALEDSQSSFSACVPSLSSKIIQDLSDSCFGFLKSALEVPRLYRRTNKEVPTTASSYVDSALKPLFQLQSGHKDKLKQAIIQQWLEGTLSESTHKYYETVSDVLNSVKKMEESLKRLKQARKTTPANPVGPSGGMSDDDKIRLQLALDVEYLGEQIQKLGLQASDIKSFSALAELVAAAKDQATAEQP
UniProt Q96GV9, sequence (Q96GV9 whole entry, looked up): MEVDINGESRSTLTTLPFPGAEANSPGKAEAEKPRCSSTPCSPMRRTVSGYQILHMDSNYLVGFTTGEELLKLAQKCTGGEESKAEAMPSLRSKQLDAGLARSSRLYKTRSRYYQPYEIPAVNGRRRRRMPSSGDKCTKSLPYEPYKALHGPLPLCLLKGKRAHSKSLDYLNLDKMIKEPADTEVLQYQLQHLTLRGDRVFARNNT
UniProt Q6UUV7, sequence (Q6UUV7 whole entry, looked up): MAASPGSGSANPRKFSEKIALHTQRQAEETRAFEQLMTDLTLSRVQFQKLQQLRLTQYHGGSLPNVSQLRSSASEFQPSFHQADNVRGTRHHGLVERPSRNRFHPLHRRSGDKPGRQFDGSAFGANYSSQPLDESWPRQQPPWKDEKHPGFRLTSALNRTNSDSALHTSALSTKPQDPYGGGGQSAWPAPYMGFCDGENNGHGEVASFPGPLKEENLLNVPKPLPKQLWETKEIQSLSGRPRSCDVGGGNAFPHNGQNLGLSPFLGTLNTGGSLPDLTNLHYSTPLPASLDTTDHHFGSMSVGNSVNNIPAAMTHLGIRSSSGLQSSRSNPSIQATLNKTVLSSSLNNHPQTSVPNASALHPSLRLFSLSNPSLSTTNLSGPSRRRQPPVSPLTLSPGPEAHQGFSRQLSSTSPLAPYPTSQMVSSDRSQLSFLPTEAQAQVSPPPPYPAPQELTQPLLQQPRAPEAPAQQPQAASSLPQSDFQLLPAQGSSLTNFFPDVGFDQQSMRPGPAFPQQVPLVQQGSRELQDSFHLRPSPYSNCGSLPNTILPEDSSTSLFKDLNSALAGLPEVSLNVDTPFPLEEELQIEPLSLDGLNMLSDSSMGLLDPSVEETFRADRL
UniProt P34810, sequence (P34810 whole entry, looked up): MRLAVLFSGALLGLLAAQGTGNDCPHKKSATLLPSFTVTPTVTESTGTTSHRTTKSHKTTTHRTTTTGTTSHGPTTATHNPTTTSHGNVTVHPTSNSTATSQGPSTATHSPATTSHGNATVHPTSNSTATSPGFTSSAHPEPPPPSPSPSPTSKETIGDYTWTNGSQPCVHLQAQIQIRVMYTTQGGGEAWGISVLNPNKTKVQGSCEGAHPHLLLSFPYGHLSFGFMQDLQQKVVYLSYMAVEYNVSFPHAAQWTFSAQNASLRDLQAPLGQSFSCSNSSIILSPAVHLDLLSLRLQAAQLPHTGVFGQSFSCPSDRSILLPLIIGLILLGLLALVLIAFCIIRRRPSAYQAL
UniProt Q96F85, sequence (Q96F85 whole entry, looked up): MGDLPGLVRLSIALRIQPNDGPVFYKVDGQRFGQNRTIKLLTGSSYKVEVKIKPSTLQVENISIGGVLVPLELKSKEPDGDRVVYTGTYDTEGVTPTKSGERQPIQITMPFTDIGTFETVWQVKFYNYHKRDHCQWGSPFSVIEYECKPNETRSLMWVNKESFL
UniProt Q9P0B6, sequence (Q9P0B6 whole entry, looked up): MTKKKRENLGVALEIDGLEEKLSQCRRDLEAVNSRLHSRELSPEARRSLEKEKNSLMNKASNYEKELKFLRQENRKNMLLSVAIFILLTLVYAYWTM
UniProt Q6UUV9, sequence (Q6UUV9 whole entry, looked up): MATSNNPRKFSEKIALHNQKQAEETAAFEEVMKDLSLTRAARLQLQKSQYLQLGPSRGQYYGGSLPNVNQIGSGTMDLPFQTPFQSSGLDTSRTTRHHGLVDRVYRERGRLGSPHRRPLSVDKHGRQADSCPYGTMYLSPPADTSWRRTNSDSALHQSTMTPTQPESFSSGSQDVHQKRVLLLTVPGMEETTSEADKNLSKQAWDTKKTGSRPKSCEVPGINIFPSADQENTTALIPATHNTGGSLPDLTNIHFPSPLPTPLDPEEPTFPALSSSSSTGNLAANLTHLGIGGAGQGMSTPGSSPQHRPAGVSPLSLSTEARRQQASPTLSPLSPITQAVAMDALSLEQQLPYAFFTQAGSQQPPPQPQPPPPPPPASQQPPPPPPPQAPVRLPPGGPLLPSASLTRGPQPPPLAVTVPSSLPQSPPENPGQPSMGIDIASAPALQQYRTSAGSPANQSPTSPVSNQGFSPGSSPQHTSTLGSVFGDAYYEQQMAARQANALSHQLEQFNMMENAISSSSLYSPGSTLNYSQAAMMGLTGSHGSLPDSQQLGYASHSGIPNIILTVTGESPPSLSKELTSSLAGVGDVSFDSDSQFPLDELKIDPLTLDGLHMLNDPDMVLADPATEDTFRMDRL

Target	log2 fold change [1]	log2 fold change (volasertib)	log2 fold change [2]	log2 fold change (epoxomicin)	log2 fold change [3]	log2 fold change [4]	log2 fold change (rosiglitazone)	log2 fold change [5]	log2 fold change [6]	log2 fold change (saracatinib)	log2 fold change (sotrastaurin)	log2 fold change (alvocidib)	log2 fold change (Tubastatin A)	log2 fold change [7]	log2 fold change (rucaparib)	log2 fold change [8]	log2 fold change (encorafenib)	log2 fold change [9]	log2 fold change (defactinib)	log2 fold change [10]
CCDC167 (UniProt Q9P0B6)	0.069	-0.12	-0.029	0.019	-0.011	0.13	-0.084	-0.095	0.033	-0.05	-0.018	0.061	-0.063	-0.006	0.021	0.104	-0.037			
CDC42SE1 (UniProt Q9NRR8)	-0.995 (active)	-2.6 (active)	-0.127	0.031	0.029		-0.017	-0.074		0.074	-0.033	-0.019	-0.562 (active)	0.228	0.087	0.01	-0.032	0.05	-0.041	0.077
C6orf120 (UniProt Q7Z4R8)	0.066	-0.101	0.019		0.095		0.06	-0.245		-0.097	0.008		0.041	-0.145	0.127	0.041	0.074	-0.155	0.024	-0.045
CCND3 (UniProt P30281)	-0.085	0.102		0.363 (active)	-0.003	-0.021	-0.025	0.063	-0.175	0.03		0.008	0.242	-0.018	0.113	-0.067	-0.11	-0.022	-0.037	0
CNN1 (UniProt P51911)	-0.049	-0.066	-0.066	-0.015		-0.403			-0.192		0.15	-0.115	0.126		0.102		-0.046	-0.007	-0.028	0.043
CHAF1A (UniProt Q13111)	0.025	-0.021	0.036	-0.039	-0.078	0.064	-0.018	0.158	0.051	0.008	0.004	0.041		0.133	0.198	-0.125	0.094			
C5orf30 (UniProt Q96GV9)		0.001		0.165									0.502							
CCDC187, A0A1W2PQX5			0.012	0.085		-0.03			-0.029											
CD68 (UniProt P34810)					0.091		0.104				-0.031			0.043						
COG2 (UniProt Q14746)	-0.173		-0.357	0.008	0.076			0.302		0.001	-0.32	0.137	-0.08	-0.135	-0.272	-0.085	0.007			
CRTC1 isoform 2 (UniProt Q6UUV9)		0.211		-0.062	-0.164	0.034	0.065	-0.153	0.101	-0.026	0.011		-0.009	-0.101		-0.062		-0.069	-0.021	0.009
CCNDBP1 (UniProt O95273)	0.088		0.133		-0.045	-0.036	0.032	0.013	-0.048	0.078	-0.209	-0.007	0.001	0.115	-0.002	-0.04	0.062	-0.094	-0.107	-0.027
CDK2AP2 (UniProt O75956)	0.078		-0.04	0.137	0.074		-0.002					-0.048		-0.092	0.134		-0.038			
CS (UniProt F8VU34)	-0.093						0.221								0.268		0.158			
CAV2 (UniProt P51636)		-0.098	-0.032		-0.059	-0.036	-0.076	0.01	0.074	-0.006	0.045		0.159	-0.019		0.013				
CASK (UniProt O14936)					-0.086			0.014		-0.068				-0.064		-0.009				
CRTC3 (UniProt Q6UUV7)		0.051		0.094			0.148				0.044	-0.051	-0.109					-0.117	0.025	-0.06
CRMP1 isoform 2 (UniProt Q14194)			0.2		-0.303	-0.198	0.047	-0.25	0.038	-0.059	0.107	-0.052	0.025	0.024		-0.041		-0.072	-0.149	0.025
COX17 (UniProt Q14061)			0.044	0.504	-0.097	-0.154		-0.146	0.055	-0.092	-0.023	-0.101	-0.113	-0.008		0.023		-0.051	-0.072	0.147
CSNK1A1 isoform 3 (UniProt P48729)		-0.224					-0.005													
CNRIP1 (UniProt Q96F85)		0.306	-0.269	-0.043	-0.136									0.053						
COMMD3-BMI1 (UniProt R4GMX3)		0.038	0.062	0.026		0.006			-0.105		-0.024	0.05	-0.074							
CLN5 (UniProt O75503)		-1.25 (active)	-0.001	0.014	0.416	-0.183	-0.025	0.139	-0.834 (active)	-0.283	-0.008	0.01	0.079	0.032		-0.715				
CRYM-AS1 (UniProt A6NIL9)	-0.04		0.233	-0.107	0.104	-0.029	-0.068	0.04	-0.714 (active)	-0.092	-0.041	0.063	0.119	-0.347	-0.356	0.103	0.024	0.089	-0.065	-0.078
CARD9 (UniProt Q9H257)					-0.103									0.388						
CLPTM1L (UniProt G5E9Z2)			-0.055	0.247		0.116	0.189		0.052		-0.288	0.051	-0.109					0.117	0.002	-0.029
CASP7 isoform 3 (UniProt P55210)	0.014		0.017	0.222	-0.001	-0.569	0.259	0.032	-0.697	0.185				0.151	-0.013	0.254	0.014			
CCNC (UniProt P24863)				0.035	0.031	-0.178	-0.022	0.032	0.4 (active)	0.057	-0.057	0.6 (active)		0.008		-0.028		-0.011	-0.047	0.001
